# Data taken from the supplement of paper PMC8728848.
# This is one part of a sample in which the strongest signals are shown more often than they occur.
# B1: CvGal2 (Crassostrea virginica) (protein)
# chain: MGSSHHHHHHSSGLVPRGSHMRIREAGKRKDTTKVYQIPDGLFPGQQVMLRGRVPWGSKSFSINFSATPRMGEGDILFHLNPRPSEGVCIRNALLNGSWGAEEKWQPYFPFDDGRSFSVKIEVTNDAFRTFVNGRPFVDFLHRTDFRAGKYLTLREGAEYYDVIFQSKPNIPLTTAIHNGMRIGKTIRIRGMCTAQDGFAINFNDNRNNIYFHFNARPAQRTVVRNSYFGSWGNEETAISKEFPFYPFLYFYASFVCMEDKFAVYVNDEHFIDFAHRGNPNNISVLQIKGSVNVLDTECLEPMGEDAMTEVDSGLENGDLFVLNGLMTERGKTFAVNFLNGFTENDDIALHFNPRKSTGEVVLNSRYGGAWQSEEKVALPGVFWSNRPLQVKVETKRNKFKIYVNGVDLAKYKIRGNVEDVHAVQVKGDVFLLETLLLKRLMKPVWERLTGGIRPGTWVTLQGTPKKNWQQFVVNFALDDTLDGDIAFHFNVRRGARQVVRNHRQSGAWGREETVTPFFAFDSEATFEIVFFVKEEKFLIYFNGKLFFEFVHRVPVERITHIYMDGDCNFYEPEVVI
# Legend:
# Experiment in all cases: glycan array binding signal (z-score within array); higher = stronger binding
# Conditions in all cases: glycan notation: IUPAC condensed, linker removed
# [1] = target: Fuc(a1-2)Gal(b1-3)GalNAc(a1-3)[Fuc(a1-2)]Gal(b1-4)GlcNAc
# Method in brief: (§1)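 Glycan array data came from 3228 arrays in the Consortium for Functional Glycomics database, and only arrays with an available protein sequence were kept. Glycan names were put into IUPAC-condensed notation, and columns mapping to the same glycan were averaged. The binding signal is a within-array Z-score, averaged across arrays of one protein sequence run at different concentrations or buffers and across linkers. A negative Z-score can be read as non-binding.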
# [2] = target: Fuc(a1-2)[Gal(a1-3)]Gal(b1-3)GlcNAc(b1-2)Man(a1-3)[Fuc(a1-2)[Gal(a1-3)]Gal(b1-3)GlcNAc(b1-2)Man(a1-6)]Man(b1-4)GlcNAc(b1-4)GlcNAc
# Method in brief: as §1
# [3] = target: Fuc(a1-2)[Gal(a1-3)]Gal(b1-4)Glc
# Method in brief: as §1
# [4] = target: Fuc(a1-2)[Gal(a1-3)]Gal(b1-4)GlcNAc
# Method in brief: as §1
# [5] = target: Fuc(a1-2)[Gal(a1-3)]Gal(b1-4)GlcNAc(b1-2)Man(a1-3)[Fuc(a1-2)[Gal(a1-3)]Gal(b1-4)GlcNAc(b1-2)Man(a1-6)]Man(b1-4)GlcNAc(b1-4)GlcNAc
# Method in brief: as §1
# [6] = target: Fuc(a1-2)[GalNAc(a1-3)]Gal(b1-3)GlcNAc(b1-2)Man(a1-3)[Fuc(a1-2)[GalNAc(a1-3)]Gal(b1-3)GlcNAc(b1-2)Man(a1-6)]Man(b1-4)GlcNAc(b1-4)GlcNAc
# Method in brief: as §1
# [7] = target: Fuc(a1-2)[GalNAc(a1-3)]Gal(b1-3)GlcNAc(b1-3)GalNAc
# Method in brief: as §1
# [8] = target: Fuc(a1-2)[GalNAc(a1-3)]Gal(b1-4)GlcNAc(b1-2)Man(a1-3)[Fuc(a1-2)[GalNAc(a1-3)]Gal(b1-4)GlcNAc(b1-2)Man(a1-6)]Man(b1-4)GlcNAc(b1-4)[Fuc(a1-6)]GlcNAc
# Method in brief: as §1
# [9] = target: Fuc(a1-2)[GalNAc(a1-3)]Gal(b1-4)GlcNAc(b1-3)Gal(b1-4)GlcNAc
# Method in brief: as §1
# [10] = target: Fuc(a1-2)[GalNAc(a1-3)]Gal(b1-4)GlcNAc(b1-3)Gal(b1-4)GlcNAc(b1-3)Gal(b1-4)GlcNAc
# Method in brief: as §1
# [11] = target: Fuc(a1-2)[GalNAc(a1-3)]Gal(b1-4)GlcNAc(b1-3)[Fuc(a1-2)[GalNAc(a1-3)]Gal(b1-4)GlcNAc(b1-6)]GalNAc
# Method in brief: as §1
# [12] = target: Fuc(a1-2)[GalNAc(a1-3)]Gal(b1-4)[Fuc(a1-3)]GlcNAc(b1-3)GalNAc
# Method in brief: as §1
# [13] = target: Fuc(a1-3)[Gal3S(b1-4)]GlcNAc
# Method in brief: as §1
# Gal(b1-3)Gal(b1-4)GlcNAc = target: Gal(b1-3)Gal(b1-4)GlcNAc
# Method in brief: as §1
# [14] = target: Gal(b1-3)GalNAc(a1-3)[Fuc(a1-2)]Gal(b1-4)Glc
# Method in brief: as §1
# [15] = target: Gal(b1-3)GalNAc(a1-3)[Fuc(a1-2)]Gal(b1-4)GlcNAc
# Method in brief: as §1
# [16] = target: Gal(b1-3)GlcNAc(b1-3)Gal(b1-4)GlcNAc(b1-3)Gal(b1-4)GlcNAc(b1-2)[Gal(b1-3)GlcNAc(b1-3)Gal(b1-4)GlcNAc(b1-3)Gal(b1-4)GlcNAc(b1-6)]Man(a1-6)[Gal(b1-3)GlcNAc(b1-3)Gal(b1-4)GlcNAc(b1-3)Gal(b1-4)GlcNAc(b1-2)Man(a1-3)]Man(b1-4)GlcNAc(b1-4)[Fuc(a1-6)]GlcNAc
# Method in brief: as §1
# [17] = target: Gal(b1-3)GlcNAc(b1-3)Gal(b1-4)GlcNAc(b1-6)[Gal(b1-3)GlcNAc(b1-3)]Gal(b1-4)Glc
# Method in brief: as §1
# [18] = target: Gal(b1-3)[Fuc(a1-4)]GlcNAc(b1-2)Man(a1-3)[Gal(b1-3)[Fuc(a1-4)]GlcNAc(b1-2)Man(a1-6)]Man(b1-4)GlcNAc(b1-4)[Fuc(a1-6)]GlcNAc
# Method in brief: as §1
# [19] = target: Gal(b1-4)GlcNAc(b1-2)Man(a1-3)[GlcNAc(b1-2)Man(a1-6)]Man(b1-4)GlcNAc(b1-4)GlcNAc
# Method in brief: as §1
# [20] = target: Gal(b1-4)GlcNAc(b1-3)Gal(b1-4)GlcNAc(b1-2)Man(a1-3)[Gal(b1-4)GlcNAc(b1-3)Gal(b1-4)GlcNAc(b1-2)Man(a1-6)]Man(b1-4)GlcNAc(b1-4)[Fuc(a1-6)]GlcNAc
# Method in brief: as §1
# [21] = target: Gal(b1-4)GlcNAc(b1-3)Gal(b1-4)GlcNAc(b1-3)Gal(b1-4)GlcNAc(b1-3)Gal(b1-4)GlcNAc(b1-2)Man(a1-3)[Gal(b1-4)GlcNAc(b1-3)Gal(b1-4)GlcNAc(b1-3)Gal(b1-4)GlcNAc(b1-3)Gal(b1-4)GlcNAc(b1-2)Man(a1-6)]Man(b1-4)GlcNAc(b1-4)[Fuc(a1-6)]GlcNAc
# Method in brief: as §1
# Gal3S(b1-4)Glc6S = target: Gal3S(b1-4)Glc6S
# Method in brief: as §1
# GalNAc4S6S(b1-4)GlcNAc = target: GalNAc4S6S(b1-4)GlcNAc
# Method in brief: as §1
# GlcA(b1-3)GlcNAc = target: GlcA(b1-3)GlcNAc
# Method in brief: as §1
binder,measurement,setting,value
B1,glycan array binding signal (z-score),[1],4.44
same,glycan array binding signal (z-score),[2],5.23
same,glycan array binding signal (z-score),[3],4.03
same,glycan array binding signal (z-score),[4],2.16
same,glycan array binding signal (z-score),[5],7.14
same,glycan array binding signal (z-score),[6],4.12
same,glycan array binding signal (z-score),[7],0.97
same,glycan array binding signal (z-score),[8],3.72
same,glycan array binding signal (z-score),[9],3.77
same,glycan array binding signal (z-score),[10],4.33
same,glycan array binding signal (z-score),[11],6.77
same,glycan array binding signal (z-score),[12],-0.333
same,glycan array binding signal (z-score),[13],-0.329
same,glycan array binding signal (z-score),Gal(b1-3)Gal(b1-4)GlcNAc,0.538
same,glycan array binding signal (z-score),[14],3.35
same,glycan array binding signal (z-score),[15],4.05
same,glycan array binding signal (z-score),[16],2.77
same,glycan array binding signal (z-score),[17],4.4
same,glycan array binding signal (z-score),[18],-0.33
same,glycan array binding signal (z-score),[19],-0.329
same,glycan array binding signal (z-score),[20],-0.175
same,glycan array binding signal (z-score),[21],-0.126
same,glycan array binding signal (z-score),Gal3S(b1-4)Glc6S,0.689
same,glycan array binding signal (z-score),GalNAc4S6S(b1-4)GlcNAc,-0.33
same,glycan array binding signal (z-score),GlcA(b1-3)GlcNAc,-0.318
